Unmarked numbers belong to inactive results. Activity calls are given as the source filed them. Unless noted, no stated cut-off is given here; in the data, active means inhibition above about 33%; inactive means the rest.

Data on 20 molecules can be found in PubChem BioAssay.

The target in test [1] is Nuclear receptor coactivator 1 (Homo sapiens) (UniProt Q15788). In words: SRC1 coactivator transcriptional activity inhibitors, confirmation, cell-based, luminescence, quadruplicate (AID 588820;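 active means mean inhibition above 46.68%, the untreated control wells mean plus 3 SD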;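 further: 0% = DMSO wells and 100% = gossypol 36 µM treated wells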). The following applies: HEK293 GAL4-SRC1 luciferase reporter, at 3.6 µM, hits give high values. (In general: In a reporter assay the amount or activity of a reporter protein is the signal.)
Nuclear receptor coactivator 1 (Homo sapiens), sequence (Q15788 whole entry, looked up, the tested form may be a part): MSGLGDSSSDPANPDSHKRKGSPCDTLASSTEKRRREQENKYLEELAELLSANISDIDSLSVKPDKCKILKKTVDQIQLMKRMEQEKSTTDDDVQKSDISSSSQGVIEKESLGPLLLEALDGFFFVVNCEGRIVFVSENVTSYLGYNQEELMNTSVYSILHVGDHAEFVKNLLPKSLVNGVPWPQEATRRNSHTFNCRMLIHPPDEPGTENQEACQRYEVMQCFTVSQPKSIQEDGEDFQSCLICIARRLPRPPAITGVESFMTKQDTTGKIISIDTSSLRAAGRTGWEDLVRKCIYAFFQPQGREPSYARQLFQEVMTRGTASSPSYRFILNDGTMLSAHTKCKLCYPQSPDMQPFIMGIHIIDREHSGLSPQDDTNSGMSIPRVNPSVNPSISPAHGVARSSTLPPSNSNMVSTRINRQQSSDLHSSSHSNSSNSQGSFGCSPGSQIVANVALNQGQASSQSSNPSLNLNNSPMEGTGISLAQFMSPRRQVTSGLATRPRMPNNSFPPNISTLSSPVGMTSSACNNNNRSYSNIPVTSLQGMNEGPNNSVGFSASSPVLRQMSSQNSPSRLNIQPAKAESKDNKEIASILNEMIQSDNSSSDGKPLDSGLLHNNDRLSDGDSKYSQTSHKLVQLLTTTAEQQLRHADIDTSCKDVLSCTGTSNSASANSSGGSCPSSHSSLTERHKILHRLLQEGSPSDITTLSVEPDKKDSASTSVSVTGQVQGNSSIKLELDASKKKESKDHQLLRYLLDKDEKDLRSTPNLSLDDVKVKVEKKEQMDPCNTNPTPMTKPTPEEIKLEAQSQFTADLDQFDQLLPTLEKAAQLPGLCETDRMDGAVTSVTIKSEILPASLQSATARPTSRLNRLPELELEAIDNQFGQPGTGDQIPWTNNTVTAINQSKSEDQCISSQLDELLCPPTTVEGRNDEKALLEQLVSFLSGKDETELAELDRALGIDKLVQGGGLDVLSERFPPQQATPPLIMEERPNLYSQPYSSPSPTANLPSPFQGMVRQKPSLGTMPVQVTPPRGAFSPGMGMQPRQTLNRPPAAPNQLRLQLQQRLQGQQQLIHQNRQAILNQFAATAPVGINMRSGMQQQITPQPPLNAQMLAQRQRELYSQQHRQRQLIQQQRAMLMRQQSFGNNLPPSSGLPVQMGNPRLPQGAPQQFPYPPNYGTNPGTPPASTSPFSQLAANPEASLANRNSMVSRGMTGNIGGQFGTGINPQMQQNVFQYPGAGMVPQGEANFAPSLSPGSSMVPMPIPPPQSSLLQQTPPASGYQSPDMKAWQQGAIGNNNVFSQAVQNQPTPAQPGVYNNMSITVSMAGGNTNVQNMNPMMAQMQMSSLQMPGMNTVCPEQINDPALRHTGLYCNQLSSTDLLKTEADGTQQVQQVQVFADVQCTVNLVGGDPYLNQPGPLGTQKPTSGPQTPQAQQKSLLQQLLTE

Test [2] is described as follows: VP16 transactivation inhibitors, counter-screen for SRC1 inhibitor project, cell-based, luminescence, high throughput (AID 588824; in the data active means inhibition above about 25%). The following applies: cell-based VP16 transactivation luciferase luminescence; at 3.6 µM; hits give high values. (In general: Counterscreens check selectivity or assay interference.)
A short description of test [3]: StAR promoter reporter inhibitors, counter-screen for LRH-1 inverse agonist project, cell-based, luminescence, high throughput (AID 651611; in the data active means inhibition above about 28%). As to conditions: StAR promoter luciferase reporter counterscreen, at 3.6 µM, hits give high values.
The target of test [4] is Nuclear receptor subfamily 5 group A member 2 (Homo sapiens) (UniProt O00482). In words: LRH-1 (NR5A2) inverse agonists, retest, confirmation, cell-based, luminescence (AID 651613; in the data active means inhibition above about 42%;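 further: HEK293T cells co-transfected with LRH-1 and StAR promoter luciferase reporter; 0% = vehicle wells and 100% = parental cells lacking receptor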). As to conditions: cell-based LRH-1 luciferase reporter, inverse agonism; at 3.6 µM; hits give high values.
Nuclear receptor subfamily 5 group A member 2 (Homo sapiens), sequence (O00482 whole entry, looked up): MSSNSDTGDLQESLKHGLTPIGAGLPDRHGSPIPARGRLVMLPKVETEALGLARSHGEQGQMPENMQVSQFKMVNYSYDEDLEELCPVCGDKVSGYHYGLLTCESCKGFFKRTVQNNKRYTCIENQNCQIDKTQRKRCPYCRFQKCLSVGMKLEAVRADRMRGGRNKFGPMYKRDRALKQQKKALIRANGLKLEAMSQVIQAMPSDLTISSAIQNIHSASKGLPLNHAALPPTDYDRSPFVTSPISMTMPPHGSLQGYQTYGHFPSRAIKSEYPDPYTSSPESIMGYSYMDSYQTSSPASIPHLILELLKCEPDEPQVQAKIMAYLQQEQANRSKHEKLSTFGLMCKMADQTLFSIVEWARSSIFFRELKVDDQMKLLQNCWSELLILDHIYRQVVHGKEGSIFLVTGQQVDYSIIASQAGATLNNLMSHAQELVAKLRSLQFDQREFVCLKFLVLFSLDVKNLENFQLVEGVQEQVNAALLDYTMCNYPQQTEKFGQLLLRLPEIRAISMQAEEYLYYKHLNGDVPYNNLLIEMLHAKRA
In test [5] the target is Steroidogenic factor 1 (Homo sapiens) (UniProt Q13285). In words: SF1 (NR5A1) inverse agonists, counter-screen for LRH-1 inverse agonist project, cell-based, luminescence, high throughput (AID 651614; in the data active means inhibition above about 44%;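 further: cells cotransfected with StAR promoter reporter and SF1 expression vector; 0% = vehicle on cells with receptor and 100% = vehicle on cells lacking receptor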). As to conditions: cell-based SF1 luciferase reporter, at 3.6 µM, hits give high values.
Steroidogenic factor 1 (Homo sapiens), sequence (Q13285 whole entry, looked up, the tested form may be a part): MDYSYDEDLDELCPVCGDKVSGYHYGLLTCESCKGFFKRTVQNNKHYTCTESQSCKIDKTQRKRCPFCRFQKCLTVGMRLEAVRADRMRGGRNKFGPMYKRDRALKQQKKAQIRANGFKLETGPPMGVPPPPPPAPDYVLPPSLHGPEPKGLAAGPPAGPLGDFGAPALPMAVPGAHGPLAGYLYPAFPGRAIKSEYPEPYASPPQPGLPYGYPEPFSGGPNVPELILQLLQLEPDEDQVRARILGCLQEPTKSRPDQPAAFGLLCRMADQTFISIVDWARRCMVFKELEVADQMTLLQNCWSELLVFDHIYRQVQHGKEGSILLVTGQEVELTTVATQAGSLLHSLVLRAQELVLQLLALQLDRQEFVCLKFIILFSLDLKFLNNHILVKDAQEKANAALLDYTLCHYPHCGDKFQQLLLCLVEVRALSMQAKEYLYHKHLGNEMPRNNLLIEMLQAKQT
Test [6] is described as follows: VP16 transactivation reporter inhibitors, counter-screen for LRH-1 inverse agonist project, cell-based, luminescence, high throughput (AID 651615). The following applies: Gal4-VP16 luciferase reporter cells, at 3.6 µM, hits give high values.

For the molecule `CC(=O)NC(c1ccc(Cl)cc1Cl)c1ccc2cccnc2c1O` (stereo not given), the inhibition (commonly the relative decrease from the control value, in per cent) is 67.2% (active) in test [1]; 70.6% (active) in test [2]; 85.4% (active) in test [3]; 102% (active) in test [4]; 86.8% (active) in test [5]; 80.2% (active) in test [6].

For `O=C(CSc1nnnn1C1CC2CCC1C2)Nc1ccnc2ccccc12` (stereo not given), the inhibition is -14.4% in test [1]; 44.7% (active) in test [2]; 30% (active) in test [3]; 61% (active) in test [4]; 56.1% (active) in test [5]; 59.1% (active) in test [6].

`COc1ccc(C(=O)NCCN(C)C)c2nc3ccccc3cc12`: the inhibition in test [1] was 20.7%; in test [2], 39.4% (active); in test [3], 63.9% (active); in test [4], 77.7% (active); in test [5], 60% (active); in test [6], 65.3% (active).

Regarding `CN(Cc1ccccc1)C(=O)c1ccc(NC(=O)Cc2ccc(NC(=O)C3CCCN(C(=O)CCc4ccccc4)C3)cc2)cc1` (stereo not given), the inhibition was -11.5% in test [1]; 37.6% (active) in test [2]; 29% (active) in test [3]; 62.2% (active) in test [4]; 64.3% (active) in test [5]; 55.8% (active) in test [6].

In the case of `COCCn1c(SCCCC(=O)c2ccc(Br)cc2)nnc1-c1ccncc1`, the inhibition in test [1] was -2.26%; in test [2], 25.2%; in test [3], 6.33%; in test [4] it was 44.3% (active); in test [5], 46% (active); in test [6] it was 44.7% (active).

As to `COc1cccc2c1C(=O)c1c(O)c3c(c(O)c1C2=O)CC(O)(C(C)=O)CC3OC1CC(O)C(O)C(C)O1` (stereo not given), the inhibition is -3.87% in test [1]; 16.4% in test [2]; 29.2% (active) in test [3]; 50.7% (active) in test [4]; 17.4% in test [5]; 16.1% in test [6].

Turning to `CN(C)CCNc1ccc2ncn3c4ccc(O)cc4c(=O)c1c23`, the inhibition in test [1] was 23.2%; in test [2], 52.9% (active); in test [3], 49.3% (active); in test [4] it was 81.6% (active); in test [5], 80.5% (active); in test [6] it was 79.9% (active).

For the molecule `CC1(C)CC(N2CCCC2)=CC(=[N+]2CCCCC2)C1`, the inhibition in test [1] was -1.69%; in test [2], 31% (active); in test [3], 21.4%; in test [4], 64.8% (active); in test [5], 54.3% (active); in test [6], 52.5% (active).

Consider `COc1cc2c(oc(=O)c3cc(C)cc(OC)c32)c2c(C3OC(C)C(O)C(C)(O)C3O)ccc(O)c12` (stereo not given), for which the inhibition was -62.6% in test [1]; 64.9% (active) in test [2]; 50.6% (active) in test [3]; 93.8% (active) in test [4]; 75.5% (active) in test [5]; 94% (active) in test [6].

With `Cc1ccc2occ(/C=N/NC(=O)c3ccccc3O)c(=O)c2c1`, the inhibition in test [1] is 5.51%; in test [2], 13.2%; in test [3] it was 14.5%; in test [4], 3.45%; in test [5], 2%; in test [6], 25%.

As to `COc1ccc(NC(=O)C2Cc3c(-c4cccc(C(C)=O)c4)ccnc3O2)cc1OC` (stereo not given), the inhibition in test [1] was -17.4%; in test [2] it was 19.6%; in test [3] it was 44% (active); in test [4], 59% (active); in test [5], 72% (active); in test [6] it was 48.8% (active).

For `CC(=NNC(=S)N1CCCCC1)c1ccccn1`, the inhibition is 36.5% in test [1]; 61.5% (active) in test [2]; 70.5% (active) in test [3]; 95.3% (active) in test [4]; 82.2% (active) in test [5]; 52.6% (active) in test [6].

On to `CC(C)C(=O)NC(c1ccc(Cl)cc1Cl)c1ccc2cccnc2c1O` (stereo not given), for which the inhibition in test [1] is 6.86%; in test [2], 16.8%; in test [3], 48.2% (active); in test [4] it was 35.2%; in test [5], 41.4%; in test [6], 47.6% (active).

For `COc1cccc2c1C(=O)c1c(O)c3c(c(O)c1C2=O)C[C@@](O)(C(=O)CO)C[C@@H]3OC1CC(N)C(O)C(C)O1` (stereo not given in full), the inhibition was -127% in test [1]; 71.4% (active) in test [2]; -14.6% in test [3]; 87.5% (active) in test [4]; 70.6% (active) in test [5]; 82.6% (active) in test [6].

`CCCCn1c2c(c(=N)c3c1CCC3)CCC2`: the inhibition was 4.17% in test [1]; 33.1% (active) in test [2]; 26.5% in test [3]; 80.5% (active) in test [4]; 61.9% (active) in test [5]; 61% (active) in test [6].

Turning to `Clc1ccc(-c2nnc(CSc3nnc(-c4cccs4)n3Cc3ccccc3)o2)cc1`, the inhibition in test [1] was -0.02%; in test [2], 30.5% (active); in test [3], 5.56%; in test [4], 51.7% (active); in test [5] it was 48.9% (active); in test [6], 41.6% (active).

As for `CCN(CC)C1=CC(=[N+]2CCCC2)CC(C)(C)C1`, the inhibition in test [1] is -5.15%; in test [2], 22.7%; in test [3], 17.4%; in test [4] it was 61.9% (active); in test [5] it was 57.5% (active); in test [6], 45.8% (active).

Regarding `CC(=O)Nc1ccccc1OCC(=O)c1cc(C)n(Cc2cccs2)c1C`, the inhibition is -59.8% in test [1]; 39.3% (active) in test [2]; 28.7% (active) in test [3]; 21.5% in test [4]; 47.4% (active) in test [5]; 39.6% (active) in test [6].

For `CN(C)CCNc1ccc2nnn3c4ccc(O)cc4c(=O)c1c23`, the inhibition is 0.55% in test [1]; 50.6% (active) in test [2]; 47.1% (active) in test [3]; 71.1% (active) in test [4]; 71.5% (active) in test [5]; 75.9% (active) in test [6].

Consider `Cc1ccc(S(=O)(=O)/N=C(\CCl)N2CCOCC2)cc1`, for which the inhibition in test [1] is -32.5%; in test [2] it was -30.7%; in test [3] it was 23.9%; in test [4], 50.2% (active); in test [5] it was 52.1% (active); in test [6] it was -22.8%.
